The results in this text go back to the supplement of paper PMC11732987, “Enantioselective OTUD7B fragment discovery through chemoproteomics screening and high-throughput optimisation” (Communications Chemistry, 2025).

Unmarked numbers belong to inactive results.

Common to all, as to experiment: log2 ratio of Biotin-Ahx-Ub-VS probe labelling (fragment/DMSO); higher = less target engagement (more negative = stronger competition), active = hit call of the paper (q ≤ 0.05, log2 ratio ≤ -1)
Holding throughout (details): compound concentration: 200 uM; treatment time: 3 h

One assay addresses T1, USP42 (UniProt Q9H9J4).
T1 sequence (whole entry): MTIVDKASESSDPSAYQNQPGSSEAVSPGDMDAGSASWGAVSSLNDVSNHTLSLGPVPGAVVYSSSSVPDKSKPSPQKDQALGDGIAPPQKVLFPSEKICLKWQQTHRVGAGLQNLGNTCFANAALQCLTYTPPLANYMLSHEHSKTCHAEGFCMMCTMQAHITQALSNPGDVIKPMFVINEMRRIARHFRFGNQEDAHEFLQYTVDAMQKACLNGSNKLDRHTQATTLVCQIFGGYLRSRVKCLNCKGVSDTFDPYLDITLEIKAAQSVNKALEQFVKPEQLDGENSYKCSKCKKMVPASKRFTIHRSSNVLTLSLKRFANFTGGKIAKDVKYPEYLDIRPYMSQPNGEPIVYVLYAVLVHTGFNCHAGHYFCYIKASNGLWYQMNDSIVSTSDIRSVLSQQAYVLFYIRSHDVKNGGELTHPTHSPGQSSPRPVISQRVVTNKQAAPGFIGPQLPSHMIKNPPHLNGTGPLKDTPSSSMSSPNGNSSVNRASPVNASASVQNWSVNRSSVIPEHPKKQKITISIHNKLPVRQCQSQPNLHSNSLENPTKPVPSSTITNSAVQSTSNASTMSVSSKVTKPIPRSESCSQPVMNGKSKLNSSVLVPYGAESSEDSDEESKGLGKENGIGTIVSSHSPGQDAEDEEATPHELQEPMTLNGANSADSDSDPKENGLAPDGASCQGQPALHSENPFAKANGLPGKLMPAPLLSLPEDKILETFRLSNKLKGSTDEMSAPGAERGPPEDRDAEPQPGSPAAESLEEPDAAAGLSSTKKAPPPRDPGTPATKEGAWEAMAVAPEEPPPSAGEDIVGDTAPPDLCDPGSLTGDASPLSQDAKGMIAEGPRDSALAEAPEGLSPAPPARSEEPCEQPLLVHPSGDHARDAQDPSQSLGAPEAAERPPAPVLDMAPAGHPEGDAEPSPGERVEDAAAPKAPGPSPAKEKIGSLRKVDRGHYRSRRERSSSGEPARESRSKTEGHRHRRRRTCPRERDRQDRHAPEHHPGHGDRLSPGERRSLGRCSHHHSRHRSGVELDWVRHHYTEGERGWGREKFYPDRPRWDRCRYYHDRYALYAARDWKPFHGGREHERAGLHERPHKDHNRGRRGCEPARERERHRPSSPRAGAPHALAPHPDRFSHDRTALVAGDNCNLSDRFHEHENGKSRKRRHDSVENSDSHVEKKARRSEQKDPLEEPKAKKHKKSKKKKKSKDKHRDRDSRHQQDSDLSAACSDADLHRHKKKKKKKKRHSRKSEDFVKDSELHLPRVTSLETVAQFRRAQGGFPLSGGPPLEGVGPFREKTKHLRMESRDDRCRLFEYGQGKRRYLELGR
Put shortly: (§1)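 Labelled DUBs from HEK293T lysate were NeutrAvidin-enriched, digested with LysC and trypsin, and run by diaPASEF LC-MS/MS. Before that, each 495 µg sample in Tris/CHAPS/IGEPAL buffer with protease inhibitors was treated in triplicate with fragment at 200 µM or vehicle for 3 h, then with Biotin-Ahx-Ub-VS at 0.5 µM final for 1 h. Values are average log2 ratios of fragment over vehicle by unpaired t-test, based on global-median-normalised Spectronaut label-free quantities from proteins with ≥2 unique peptides.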

The target in another assay is USP46 (UniProt P62068). Put shortly:
as §1

In another assay the target is T2, USP47 (UniProt Q96K76).
T2 sequence (whole entry): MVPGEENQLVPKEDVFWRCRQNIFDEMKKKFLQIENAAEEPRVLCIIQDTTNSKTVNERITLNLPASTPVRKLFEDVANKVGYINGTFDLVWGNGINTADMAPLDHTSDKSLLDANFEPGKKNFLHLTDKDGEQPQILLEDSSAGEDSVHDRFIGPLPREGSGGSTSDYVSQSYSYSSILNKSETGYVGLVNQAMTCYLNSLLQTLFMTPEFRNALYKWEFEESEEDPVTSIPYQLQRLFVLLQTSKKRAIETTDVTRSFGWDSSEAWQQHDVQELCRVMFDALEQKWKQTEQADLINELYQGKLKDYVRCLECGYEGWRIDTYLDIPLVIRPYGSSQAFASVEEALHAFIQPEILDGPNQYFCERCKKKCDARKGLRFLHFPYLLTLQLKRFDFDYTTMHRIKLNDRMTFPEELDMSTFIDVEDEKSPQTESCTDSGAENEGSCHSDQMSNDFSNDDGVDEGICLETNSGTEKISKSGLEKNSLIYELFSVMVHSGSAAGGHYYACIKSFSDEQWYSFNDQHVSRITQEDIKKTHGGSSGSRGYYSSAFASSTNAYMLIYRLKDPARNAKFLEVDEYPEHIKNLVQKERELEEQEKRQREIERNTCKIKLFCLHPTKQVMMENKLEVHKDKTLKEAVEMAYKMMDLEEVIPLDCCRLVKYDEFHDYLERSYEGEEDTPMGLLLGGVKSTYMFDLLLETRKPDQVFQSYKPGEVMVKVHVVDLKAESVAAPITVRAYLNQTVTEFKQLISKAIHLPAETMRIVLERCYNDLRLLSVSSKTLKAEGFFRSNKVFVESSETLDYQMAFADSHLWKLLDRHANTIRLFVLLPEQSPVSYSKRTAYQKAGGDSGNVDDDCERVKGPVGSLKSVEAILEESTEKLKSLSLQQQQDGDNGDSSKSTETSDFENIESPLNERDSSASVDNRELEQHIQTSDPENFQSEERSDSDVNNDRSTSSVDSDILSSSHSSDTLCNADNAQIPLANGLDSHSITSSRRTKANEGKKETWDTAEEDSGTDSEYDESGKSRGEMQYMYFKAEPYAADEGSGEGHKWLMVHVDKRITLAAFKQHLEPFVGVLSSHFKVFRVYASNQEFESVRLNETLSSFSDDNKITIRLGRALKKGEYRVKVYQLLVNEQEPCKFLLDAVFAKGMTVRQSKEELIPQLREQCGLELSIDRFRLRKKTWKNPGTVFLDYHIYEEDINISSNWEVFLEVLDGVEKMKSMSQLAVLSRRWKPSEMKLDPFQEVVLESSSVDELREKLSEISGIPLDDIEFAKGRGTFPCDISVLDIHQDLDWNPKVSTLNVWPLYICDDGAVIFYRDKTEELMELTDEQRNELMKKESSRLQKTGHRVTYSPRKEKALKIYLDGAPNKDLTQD
Put shortly: as §1

For a further assay, the target named is T3, USP48 (UniProt Q86UV5).
T3 sequence (whole entry): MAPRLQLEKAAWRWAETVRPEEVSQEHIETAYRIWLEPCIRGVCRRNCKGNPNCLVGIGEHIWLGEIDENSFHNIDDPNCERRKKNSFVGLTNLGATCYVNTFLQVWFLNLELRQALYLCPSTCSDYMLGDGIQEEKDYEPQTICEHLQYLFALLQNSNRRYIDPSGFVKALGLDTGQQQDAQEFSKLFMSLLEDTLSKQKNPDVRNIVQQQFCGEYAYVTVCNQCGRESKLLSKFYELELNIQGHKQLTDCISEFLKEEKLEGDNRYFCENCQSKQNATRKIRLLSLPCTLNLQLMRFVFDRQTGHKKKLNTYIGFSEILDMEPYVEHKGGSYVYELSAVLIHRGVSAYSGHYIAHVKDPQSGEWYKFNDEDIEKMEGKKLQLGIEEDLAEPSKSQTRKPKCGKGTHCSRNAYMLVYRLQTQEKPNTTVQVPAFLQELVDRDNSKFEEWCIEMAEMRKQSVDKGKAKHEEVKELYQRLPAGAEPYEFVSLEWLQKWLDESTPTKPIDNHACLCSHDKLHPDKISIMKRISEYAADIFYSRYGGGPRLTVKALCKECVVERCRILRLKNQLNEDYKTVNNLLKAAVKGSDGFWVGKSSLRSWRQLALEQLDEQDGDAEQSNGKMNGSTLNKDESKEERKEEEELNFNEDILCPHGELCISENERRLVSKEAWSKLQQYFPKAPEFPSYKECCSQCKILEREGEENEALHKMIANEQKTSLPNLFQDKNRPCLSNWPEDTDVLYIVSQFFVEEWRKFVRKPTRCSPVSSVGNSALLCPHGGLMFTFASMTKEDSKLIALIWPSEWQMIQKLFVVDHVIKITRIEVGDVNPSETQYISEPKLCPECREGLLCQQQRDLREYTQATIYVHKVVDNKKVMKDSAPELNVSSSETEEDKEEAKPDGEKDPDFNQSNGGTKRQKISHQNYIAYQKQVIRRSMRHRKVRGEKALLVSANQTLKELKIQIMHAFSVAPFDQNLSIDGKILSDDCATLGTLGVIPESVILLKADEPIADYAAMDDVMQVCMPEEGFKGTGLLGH
The method, boiled down: as §1

A further assay concerns the target T4, USP5 (UniProt P45974).
T4 sequence (whole entry): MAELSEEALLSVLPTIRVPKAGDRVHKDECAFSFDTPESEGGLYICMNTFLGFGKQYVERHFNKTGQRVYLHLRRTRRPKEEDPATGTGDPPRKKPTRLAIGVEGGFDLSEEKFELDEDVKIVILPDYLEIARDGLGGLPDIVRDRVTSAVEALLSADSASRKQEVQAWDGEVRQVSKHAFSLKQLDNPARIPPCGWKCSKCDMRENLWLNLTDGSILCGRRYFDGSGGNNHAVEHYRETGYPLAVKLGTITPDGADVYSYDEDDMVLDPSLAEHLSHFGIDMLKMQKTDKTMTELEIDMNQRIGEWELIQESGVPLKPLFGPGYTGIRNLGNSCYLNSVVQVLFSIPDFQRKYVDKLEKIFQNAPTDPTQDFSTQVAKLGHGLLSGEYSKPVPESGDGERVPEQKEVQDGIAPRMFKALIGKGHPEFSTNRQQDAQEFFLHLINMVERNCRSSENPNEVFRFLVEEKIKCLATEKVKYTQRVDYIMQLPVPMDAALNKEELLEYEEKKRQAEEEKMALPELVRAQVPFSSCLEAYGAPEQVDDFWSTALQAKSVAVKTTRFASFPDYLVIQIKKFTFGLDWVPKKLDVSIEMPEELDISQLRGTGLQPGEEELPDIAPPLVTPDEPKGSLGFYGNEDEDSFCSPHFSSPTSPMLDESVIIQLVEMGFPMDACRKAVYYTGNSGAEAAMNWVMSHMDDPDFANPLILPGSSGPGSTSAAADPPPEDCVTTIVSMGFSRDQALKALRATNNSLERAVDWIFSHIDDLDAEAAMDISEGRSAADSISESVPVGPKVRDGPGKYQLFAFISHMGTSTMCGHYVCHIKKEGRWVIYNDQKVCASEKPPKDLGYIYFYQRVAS
The method, boiled down:
as §1

In the next assay the target is USP54 (UniProt Q70EL1). The method, boiled down:
as §1

The target in a further assay is USP7 (UniProt Q93009). The method, boiled down: as §1
In the next assay the target is T5, USP8 (UniProt P40818).
T5 sequence (whole entry): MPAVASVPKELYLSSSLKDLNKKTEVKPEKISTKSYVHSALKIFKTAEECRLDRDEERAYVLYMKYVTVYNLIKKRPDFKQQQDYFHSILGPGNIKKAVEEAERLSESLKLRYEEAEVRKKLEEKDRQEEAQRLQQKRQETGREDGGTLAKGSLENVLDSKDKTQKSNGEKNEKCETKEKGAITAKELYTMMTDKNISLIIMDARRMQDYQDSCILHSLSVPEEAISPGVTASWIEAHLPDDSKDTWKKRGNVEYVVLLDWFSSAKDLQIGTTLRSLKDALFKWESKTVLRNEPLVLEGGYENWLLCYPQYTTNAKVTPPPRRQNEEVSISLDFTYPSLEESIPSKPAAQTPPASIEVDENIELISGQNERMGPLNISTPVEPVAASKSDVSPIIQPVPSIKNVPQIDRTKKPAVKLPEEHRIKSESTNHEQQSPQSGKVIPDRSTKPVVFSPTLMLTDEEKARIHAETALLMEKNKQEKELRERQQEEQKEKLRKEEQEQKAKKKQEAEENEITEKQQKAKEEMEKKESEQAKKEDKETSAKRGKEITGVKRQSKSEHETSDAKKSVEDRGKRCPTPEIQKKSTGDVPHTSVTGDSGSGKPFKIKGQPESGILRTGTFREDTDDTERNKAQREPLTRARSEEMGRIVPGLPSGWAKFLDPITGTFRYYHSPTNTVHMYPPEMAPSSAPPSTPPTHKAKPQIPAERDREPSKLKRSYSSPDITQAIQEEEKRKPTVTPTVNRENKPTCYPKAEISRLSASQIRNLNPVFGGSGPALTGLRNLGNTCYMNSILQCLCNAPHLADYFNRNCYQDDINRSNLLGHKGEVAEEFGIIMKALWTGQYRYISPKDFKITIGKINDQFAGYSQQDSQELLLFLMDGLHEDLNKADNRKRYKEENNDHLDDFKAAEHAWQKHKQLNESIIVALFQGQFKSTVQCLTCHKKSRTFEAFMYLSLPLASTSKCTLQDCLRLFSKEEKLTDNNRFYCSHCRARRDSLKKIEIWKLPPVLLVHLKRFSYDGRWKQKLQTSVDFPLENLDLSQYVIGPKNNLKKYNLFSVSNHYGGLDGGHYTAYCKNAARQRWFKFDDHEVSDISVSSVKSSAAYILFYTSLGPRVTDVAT
Put shortly: as §1

Another assay deals with USP9X (UniProt Q93008). Put shortly:
as §1

The target of another assay is UniProt O00487. Put shortly: as §1
UniProt O00487, sequence (O00487 whole entry): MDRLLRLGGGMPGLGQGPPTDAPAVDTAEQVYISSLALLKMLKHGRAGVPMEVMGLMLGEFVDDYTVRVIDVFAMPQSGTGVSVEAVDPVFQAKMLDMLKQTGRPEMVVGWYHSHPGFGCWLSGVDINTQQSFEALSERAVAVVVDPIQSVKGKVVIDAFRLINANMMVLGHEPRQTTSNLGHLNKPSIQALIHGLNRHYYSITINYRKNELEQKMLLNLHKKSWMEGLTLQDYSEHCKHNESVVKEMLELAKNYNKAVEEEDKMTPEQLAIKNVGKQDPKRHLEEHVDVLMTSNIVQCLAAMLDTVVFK

USP46, sequence (P62068 whole entry): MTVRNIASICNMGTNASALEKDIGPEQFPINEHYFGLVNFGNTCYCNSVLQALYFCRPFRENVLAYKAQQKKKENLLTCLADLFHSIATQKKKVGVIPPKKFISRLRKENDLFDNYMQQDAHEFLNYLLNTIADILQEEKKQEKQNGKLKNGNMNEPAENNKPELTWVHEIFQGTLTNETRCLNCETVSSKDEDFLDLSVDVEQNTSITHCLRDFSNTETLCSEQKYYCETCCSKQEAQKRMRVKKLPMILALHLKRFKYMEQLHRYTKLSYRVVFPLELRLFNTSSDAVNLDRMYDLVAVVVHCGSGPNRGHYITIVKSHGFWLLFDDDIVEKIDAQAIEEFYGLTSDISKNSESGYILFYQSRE
USP7, sequence (Q93009 whole entry, looked up): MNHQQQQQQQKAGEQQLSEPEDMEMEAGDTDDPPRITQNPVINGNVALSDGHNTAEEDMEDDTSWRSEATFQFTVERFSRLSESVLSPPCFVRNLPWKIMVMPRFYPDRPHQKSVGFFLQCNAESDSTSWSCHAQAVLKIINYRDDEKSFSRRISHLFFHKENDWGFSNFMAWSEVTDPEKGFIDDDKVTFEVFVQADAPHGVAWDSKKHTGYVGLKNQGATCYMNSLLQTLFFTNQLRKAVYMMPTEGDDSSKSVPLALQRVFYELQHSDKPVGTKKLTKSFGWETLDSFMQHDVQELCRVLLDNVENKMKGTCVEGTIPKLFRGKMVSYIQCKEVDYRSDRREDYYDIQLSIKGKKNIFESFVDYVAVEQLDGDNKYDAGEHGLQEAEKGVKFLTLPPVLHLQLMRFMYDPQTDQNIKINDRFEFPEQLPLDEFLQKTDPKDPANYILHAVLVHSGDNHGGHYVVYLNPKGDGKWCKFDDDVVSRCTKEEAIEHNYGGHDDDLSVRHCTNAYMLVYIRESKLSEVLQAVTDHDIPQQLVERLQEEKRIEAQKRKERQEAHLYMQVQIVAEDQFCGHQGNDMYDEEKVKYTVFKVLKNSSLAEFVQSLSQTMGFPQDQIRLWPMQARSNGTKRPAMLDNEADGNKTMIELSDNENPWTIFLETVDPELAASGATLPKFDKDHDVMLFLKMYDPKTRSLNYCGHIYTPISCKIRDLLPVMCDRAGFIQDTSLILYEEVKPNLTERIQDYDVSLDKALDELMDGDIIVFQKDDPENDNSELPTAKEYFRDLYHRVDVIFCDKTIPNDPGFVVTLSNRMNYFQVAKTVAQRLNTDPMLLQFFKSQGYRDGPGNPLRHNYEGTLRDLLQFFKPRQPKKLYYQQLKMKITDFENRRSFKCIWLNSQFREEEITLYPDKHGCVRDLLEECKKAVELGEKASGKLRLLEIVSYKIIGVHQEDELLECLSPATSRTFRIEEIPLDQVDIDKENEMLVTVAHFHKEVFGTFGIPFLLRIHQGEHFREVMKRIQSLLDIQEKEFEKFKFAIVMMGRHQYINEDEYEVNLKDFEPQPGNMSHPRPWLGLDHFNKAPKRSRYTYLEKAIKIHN
USP9X, sequence (Q93008 whole entry): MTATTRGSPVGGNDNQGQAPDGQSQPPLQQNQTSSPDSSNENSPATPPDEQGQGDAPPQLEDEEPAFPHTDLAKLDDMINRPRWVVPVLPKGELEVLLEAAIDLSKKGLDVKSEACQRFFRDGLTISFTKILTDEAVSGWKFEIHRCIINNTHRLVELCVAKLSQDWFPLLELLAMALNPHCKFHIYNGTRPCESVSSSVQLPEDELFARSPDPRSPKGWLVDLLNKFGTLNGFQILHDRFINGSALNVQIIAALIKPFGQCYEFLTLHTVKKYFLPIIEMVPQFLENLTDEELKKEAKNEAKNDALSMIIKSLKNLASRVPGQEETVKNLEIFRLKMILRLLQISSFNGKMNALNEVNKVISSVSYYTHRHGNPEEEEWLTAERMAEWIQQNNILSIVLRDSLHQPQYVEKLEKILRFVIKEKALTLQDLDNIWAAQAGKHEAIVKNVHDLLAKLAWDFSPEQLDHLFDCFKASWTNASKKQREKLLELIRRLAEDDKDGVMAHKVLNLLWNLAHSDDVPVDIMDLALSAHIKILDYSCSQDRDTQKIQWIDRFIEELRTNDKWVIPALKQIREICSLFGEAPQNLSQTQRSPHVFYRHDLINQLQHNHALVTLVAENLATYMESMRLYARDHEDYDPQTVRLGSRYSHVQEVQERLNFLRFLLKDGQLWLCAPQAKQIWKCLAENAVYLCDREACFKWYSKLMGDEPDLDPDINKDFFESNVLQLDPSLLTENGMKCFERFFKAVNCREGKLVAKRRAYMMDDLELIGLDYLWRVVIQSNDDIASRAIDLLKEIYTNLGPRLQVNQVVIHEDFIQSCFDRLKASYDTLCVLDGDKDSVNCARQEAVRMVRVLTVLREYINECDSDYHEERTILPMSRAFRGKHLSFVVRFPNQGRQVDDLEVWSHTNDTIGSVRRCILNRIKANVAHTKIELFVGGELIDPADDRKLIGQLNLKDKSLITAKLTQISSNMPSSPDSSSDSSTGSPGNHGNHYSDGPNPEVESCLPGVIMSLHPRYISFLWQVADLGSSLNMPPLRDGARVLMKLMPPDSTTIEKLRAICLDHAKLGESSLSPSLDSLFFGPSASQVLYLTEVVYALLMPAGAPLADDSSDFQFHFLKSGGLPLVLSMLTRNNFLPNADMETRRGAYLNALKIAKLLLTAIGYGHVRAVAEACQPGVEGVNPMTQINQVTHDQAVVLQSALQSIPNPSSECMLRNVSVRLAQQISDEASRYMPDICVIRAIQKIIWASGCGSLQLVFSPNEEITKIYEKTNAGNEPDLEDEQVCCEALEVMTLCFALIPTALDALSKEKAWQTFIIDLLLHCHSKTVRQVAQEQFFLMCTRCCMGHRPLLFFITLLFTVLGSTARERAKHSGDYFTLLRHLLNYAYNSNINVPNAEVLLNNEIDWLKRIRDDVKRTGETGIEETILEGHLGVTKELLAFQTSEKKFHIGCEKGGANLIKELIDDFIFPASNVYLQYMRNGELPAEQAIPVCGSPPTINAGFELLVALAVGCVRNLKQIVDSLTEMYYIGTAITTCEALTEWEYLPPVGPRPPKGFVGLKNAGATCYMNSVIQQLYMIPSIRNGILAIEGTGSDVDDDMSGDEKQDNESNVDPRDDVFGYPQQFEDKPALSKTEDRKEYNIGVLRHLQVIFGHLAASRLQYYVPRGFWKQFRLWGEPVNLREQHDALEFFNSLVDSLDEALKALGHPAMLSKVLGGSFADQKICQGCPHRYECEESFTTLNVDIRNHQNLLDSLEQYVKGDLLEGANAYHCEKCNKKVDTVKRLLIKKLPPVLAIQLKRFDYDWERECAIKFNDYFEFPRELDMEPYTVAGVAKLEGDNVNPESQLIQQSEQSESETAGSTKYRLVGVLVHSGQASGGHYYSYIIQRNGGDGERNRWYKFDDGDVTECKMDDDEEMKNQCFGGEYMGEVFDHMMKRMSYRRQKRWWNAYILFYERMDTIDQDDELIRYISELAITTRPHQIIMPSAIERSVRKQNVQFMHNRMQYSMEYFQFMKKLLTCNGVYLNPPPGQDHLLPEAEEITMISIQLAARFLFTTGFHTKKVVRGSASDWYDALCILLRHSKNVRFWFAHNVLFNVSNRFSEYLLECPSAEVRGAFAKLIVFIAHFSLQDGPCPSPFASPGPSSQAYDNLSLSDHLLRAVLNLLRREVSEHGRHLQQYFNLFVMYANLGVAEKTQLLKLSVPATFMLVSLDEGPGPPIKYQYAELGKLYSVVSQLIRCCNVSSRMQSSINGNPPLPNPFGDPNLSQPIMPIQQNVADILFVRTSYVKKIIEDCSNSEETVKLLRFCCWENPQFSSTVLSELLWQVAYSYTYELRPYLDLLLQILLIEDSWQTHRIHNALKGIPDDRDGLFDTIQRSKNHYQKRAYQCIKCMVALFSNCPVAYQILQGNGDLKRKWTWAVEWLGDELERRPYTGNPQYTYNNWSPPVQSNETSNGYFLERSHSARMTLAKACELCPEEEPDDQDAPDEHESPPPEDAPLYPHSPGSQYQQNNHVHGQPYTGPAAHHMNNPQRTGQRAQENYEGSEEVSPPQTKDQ

For the compound `Cc1conc1C1CN(C(=O)CCl)C1`, the “log2 ratio of Biotin-Ahx-Ub-VS probe labelling” value in the assay with USP42 was 0.317; with USP46 it was -0.643; in the assay with USP47 it was -0.971; with USP48, -0.753; with USP5, -0.555; with USP54, 1.02. The “log2 ratio of Biotin-Ahx-Ub-VS probe labelling” value in the assay with USP7 is -1.04 (active); with USP8, -0.915; with USP9X, -0.803; with UniProt O00487, -0.115.
